Reference: PubChem BioAssay AID624305 (National Center for Advancing Translational Sciences (NCATS), 2012)
Records with an inconclusive call do not appear. Activity calls are given as the source filed them. The call rests on the fitted dose curve; in most records, active means well fitted activation curve with a large enough effect; inconclusive means small, poorly fitted or top-dose-only effect; inactive means no such curve, though single readings can be large or run the other way.

assay: qHTS assay for re-activators of p53 using a Luc reporter: Hit Validation; conditions: p53-responsive luciferase reporter cells, luminescence, H1299 line expressing heat-sensitive Ala138Val p53; series mostly up to 46.1 µM; activation: at the top concentration; further: nearly all actives have a fitted effect of over 75% in size; on activation: 0% is about no effect
Excerpt: The p53 tumor suppressor plays a key role in suppression of tumorigenesis and in human carcinogenesis. It is frequently found inactivated in human cancers, mainly by point mutation. These point mutations are found in a wide variety of human cancers and a majority of them affect the DNA binding domain of the protein. The point mutations either alter native p53 conformation or abolish DNA contact. Additionally, cancer cells with p53 mutations are more resistant to chemo-radiation therapies.
In order to find activators to reactivate this important protein, a cell-based screen for p53-dependent luciferase-reporter expression was developed. A p53-null H1299 lung cancer cell line was stably co-transfected with a temperature sensitive p53 mutant, p53-A138V, and a p53-responsive BP100-luciferase reporter. This cell model has previously been characterized in a gene chip profiling experiment for p53 activation. By lowering the culture temperature from 37 deg C (mutant p53 conformation) to 32 deg C (w.t. p53 conformation), a 30-60 fold increase in activation of luciferase activity is observed. At assay temperate, 37 deg C, basal reporter expression is very low and after the addition of detection reagent, a luminescent read-out is carried out. This is the hit validation assay, confirming the hits identified from the primary screen.
NIH Chemical Genomics Center [NCGC]
NIH Molecular Libraries Probe Production Centers Network [MLPCN]
Assay Provider (PI): Yi Sung, University of Michigan at Ann Arbor
5ul of 1000 cells per well are dispensed in all wells except column 4, into white solid-bottom TC-treated Kalypsys plates. The cells are kept in Opti-MEM and supplemented with 10% FBS and dispensed using a Multidrop (Thermo). Then using the Kalypsys pin-tool, 23nl of compounds are pinned. The compounds are starting concentration at 10mM, with 1:5 dilution, 4 points, and the control compound nocodazole is pinned in column 1 at 25mM, 1:3 dilution, in duplicate, 25mM nocodazole is pinned in column 2. Please note, all concentrations are working concentrations. 5ul of 1pM purified luciferase enzyme is dispensed using the Kalypsys dispenser in column 4. Plates are incubated for 24 hrs at 37 deg C, 5% CO2, and 95% humidity. Then 4ul of the detection reagent Amplite (ABD Bioquest) is added using the Kalypsys dispenser. Plates are incubated for 10 min at ambient room temperature and are then read on the ViewLux (Perkin Elmer) using a clear filter for a luminescent read-out.
Potency means the concentration at half of the fitted maximal effect.

activation, inactive:
C=CCOc1c(Br)cc(CNCCCN2CCOCC2)cc1OC -24%
Cc1ccc(S(=O)(=O)c2cn(CC(=O)Nc3ccccc3)c3ccc(F)cc3c2=O)cc1 21.9%
CC(=O)c1cccc(NS(=O)(=O)N(C)C)c1 -1.04%
CS(=O)(=O)N1CCC(C(=O)Nc2cc(Cl)c(Cl)cc2Cl)CC1 -4.17%
COc1ccc(-c2nc(-c3ccc(NC(=O)c4ccncc4)cc3)no2)cc1OC -19.3%
Cc1cc([N+](=O)[O-])ccc1NC(=O)/C=C/c1cccs1 40.6%
S=c1[nH]nc(-c2ccco2)n1Cc1ccccc1 -16.1%
CC(=O)c1cccc(NC(=O)c2sc(Cl)nc2C)c1 7.29%
C/C(Cn1nnc([N+](=O)[O-])n1)=N\NC(=O)c1ccc(C)cc1 26.6%
COc1cc(OC)cc(C(=O)NNC(=O)c2ccccn2)c1 -2.08%
CN(CC(=O)Nc1ccc(Cl)c(Cl)c1)C(=O)C1CCCC1 -22.4%
COc1ccccc1OCCn1nnc2ccccc21 36.5%
COc1ccc(S(=O)(=O)NC2CC(C)(C)NC(C)(C)C2)c2ccccc12 -12%
C/C(=N\NS(=O)(=O)c1ccc(Cl)cc1)c1ccc(NC(=O)c2ccco2)cc1 24.5%
COc1cccc(C2(c3cccc(OC)c3)CC2C(=O)Nc2cccc3ccccc23)c1 (stereo not given) -28.6%
O=C(NNC(=O)C1CCCO1)c1ccccc1Cl (stereo not given) -6.25%
CCCCOC(=O)c1ccc(NC(=O)CSc2nncn2C)cc1 41.1%
Cc1ccc2cc(C#N)c(NCc3ccco3)nc2c1 -78.1%
C/C(=N\OCC(=O)NC12CC3CC(CC(C3)C1)C2)c1cc2ccccc2o1 3.65%
O=C1CCCC(O)=C1N=Nc1c(Cl)cc(Cl)cc1Cl 26.6%
COC(=O)c1ccc(CSc2nnc(-c3c[nH]c4ccccc34)n2-c2ccccc2)cc1 5.21%
Cc1csc(NC(=O)CSc2nnc(-c3cccs3)n2C)n1 10.9%
Cc1cccc(Nc2nc(N3CCOCC3)nc(N3CCOCC3)n2)c1 35.9%
O=C(NCCN1CCCCC1)Nc1cccc(C(F)(F)F)c1 -0.521%
Cc1cs/c(=N\N=C\c2ccc(O)cc2)n1Cc1ccco1 23.4%

Potency, active:
Cc1c(C(=O)OC2CCC(C)CC2)[nH]c2c1C(=O)CCC2 (stereo not given) 1160 nM
O=C(COc1ccccc1Cl)Nc1ccc(Cl)cn1 20600 nM
N#C/C(=C\c1ccc(OCc2ccc(Br)cc2)cc1)C(=O)Nc1cccc(C(=O)O)c1 2910 nM
COC(=O)c1ccc(/C=C/c2ccc3cccc(OC(C)=O)c3n2)cc1 2910 nM
COc1cc(NC(=O)C(C)C)ccc1NC(=O)c1ccco1 7310 nM
O=C(Nc1ncc(Cc2ccccc2)s1)c1cccs1 2590 nM
O=C(/C=C/c1ccco1)Nc1ccccn1 2310 nM
Cc1cccc(-n2c(C)cc(C(=O)NC3CCCCC3)c2C)c1 7310 nM
COc1ccc(-c2nnc(SCC(=O)/C(C#N)=C(\C)N)o2)cc1 326 nM
COc1ccc2oc(C(=O)Nc3nc(C)cs3)c(C)c2c1 1840 nM
C=CCNc1nc(-c2cc3ccccc3o2)cs1 651 nM
O=c1c2ccccc2oc2ccc(-c3ccc4cc[nH]c4c3)cc12 411 nM
N#Cc1cc2c(nc1SCC(=O)Nc1nccs1)CCCCC2 206 nM
COc1ccc(-c2nsc3c(N4CCCC4)ncnc23)cc1 92 nM
Fc1ccccc1OCCSc1nnnn1-c1ccccc1 820 nM
